In PubChem BioAssay (NCATS):
Results filed as inconclusive are left out. Activity calls are given as the source filed them. Calls come from the whole dose curve; as a rule, active = well fitted curve in the direction sought with a large enough effect; inconclusive = small, poorly fitted or top-dose-only effect, or another doubt; inactive = no such curve, though single readings can be large; an effect the other way counts as inactive or inconclusive.

How the values were obtained:
[1] = biological target: Cellular tumor antigen p53 (Homo sapiens) (UniProt P04637); experiment: Primary qHTS for small molecule compounds that upregulate eGFP-tagged delta133p53alpha (in N-terminal) cells. (AID 2060322); conditions: NCI-H358 eGFP-delta133p53alpha fluorescence, 24 h; activation: active compounds read high;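 note: cells pre-induced with doxycycline then dosed without doxycycline; series mostly up to about 56 µM; 0% = DMSO vehicle and 100% = reference activator; nearly all actives have a fitted effect of over 75% in size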
Procedure, shortened: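 NCI-H358 cells pre-induced 24 h with 10 ng/ml doxycycline for eGFP-delta133p53alpha, plated dox-free and exposed 24 h at 37C to titrated compounds. Fixed, Hoechst-stained; gated GFP peak intensity by laser scanning cytometry, normalized to DMSO (0%) and 57.5 uM 5-azacytidine (100%).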

[2] = biological target: Aldehyde dehydrogenase, mitochondrial (Homo sapiens) (UniProt P05091); experiment: qHTS for Inhibitors of the Aldehyde Dehydrogenase Family (ALDH2) Primary screen (AID 2061308);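 note: plate controls were vehicle for no effect and reference inhibitor for full effect; nearly all actives have a fitted effect of over 55% in size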
[3] = biological target: Retinaldehyde dehydrogenase 3 (Homo sapiens) (UniProt P47895); experiment: qHTS for Inhibitors of the Aldehyde Dehydrogenase Family (ALDH1A3) Primary screen (AID 2061315);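 note: plate controls were DMSO vehicle for no effect and reference inhibitor for full effect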

Cellular tumor antigen p53 (Homo sapiens), sequence (P04637 whole entry, looked up): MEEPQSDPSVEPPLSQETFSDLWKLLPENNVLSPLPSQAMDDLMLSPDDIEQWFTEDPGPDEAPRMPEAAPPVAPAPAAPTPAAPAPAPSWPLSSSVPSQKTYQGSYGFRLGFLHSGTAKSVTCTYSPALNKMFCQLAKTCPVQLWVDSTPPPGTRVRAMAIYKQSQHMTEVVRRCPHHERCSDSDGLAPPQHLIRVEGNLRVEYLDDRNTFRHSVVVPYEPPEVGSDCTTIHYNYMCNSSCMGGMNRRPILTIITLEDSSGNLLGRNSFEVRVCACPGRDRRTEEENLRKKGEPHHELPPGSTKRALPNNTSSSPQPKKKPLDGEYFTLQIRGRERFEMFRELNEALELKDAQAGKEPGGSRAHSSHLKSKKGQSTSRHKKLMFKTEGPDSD

C=C1C[C@]23C[C@H]1CC[C@H]2[C@]1(C)CC[C@H](O)[C@@](C)(C(=O)O)[C@H]1[C@@H]3C(=O)O
inactive: activation [1] -6.11% | Potency [2] | Potency [3]

CN1CCN(c2ccc(Nc3cc(-c4cccc(-n5ccc6cc(C7CC7)cc(F)c6c5=O)c4CO)cn(C)c3=O)nc2)CC1
inactive: activation [1] 2.68% | Potency [2] | Potency [3]

C=C[C@@]1(C)CCC2C(=CCC3[C@]2(C)CCC[C@@]3(C)C(=O)O)C1 (some centres not stated)
inactive: activation [1] -12.2% | Potency [2] | Potency [3]

C[C@@]1(O)[C@H](O)[C@@H](CO)O[C@H]1n1ccc(N)nc1=O
inactive: activation [1] 0.333% | Potency [2] | Potency [3]

CC(/C=C/C1=CC2=CC(=O)C(C)(O)C(O)C2=CO1)=C\C(C)CCO (configuration not stated)
inactive: activation [1] 7.63% | Potency [2] | Potency [3]

CC(=O)O[C@@H]1[C@@H](OC(=O)/C=C/c2ccccc2)[C@H](C)O[C@@H](O[C@H]2[C@@H]3C=CO[C@@H](O[C@@H]4O[C@H](CO)[C@@H](O)[C@H](O)[C@H]4O)[C@@H]3[C@@]3(CO)O[C@@H]23)[C@@H]1OC(C)=O
inactive: activation [1] -3.82% | Potency [2] | Potency [3]

CC12CCC(OC3OC(CO)C(O)C(OC4OC(CO)C(O)C(O)C4O)C3O)CC1=CCC1C2CCC2(C)/C(=C3/COC(=O)C3)CCC12O (configuration not stated)
inactive: activation [1] -13% | Potency [2] | Potency [3]

O=C(OCC(O)CO[C@@H]1O[C@H](C(=O)O)[C@@H](O)[C@H](O)[C@H]1O)c1ccccc1 (some centres not stated)
inactive: activation [1] -13% | Potency [2] | Potency [3]

COC(=O)C1=CO[C@@H](O[C@@H]2O[C@H](CO)[C@@H](O)[C@H](O)[C@H]2O)[C@@H]2C(COC(C)=O)=C[C@H](O)[C@H]12
inactive: activation [1] -14.5% | Potency [2] | Potency [3]
